# Results as given in PubChem BioAssay.
# The source made the active and inactive calls. Unless noted, the rule behind the calls is not given here.
# How the values were obtained:
# [1] = tested on: Wnt5a (protein binding on small-molecule microarray); experiment: small molecules binding Wnt5a protein – biophysical, small-molecule microarray, 635/667 nm fluorescence, primary screen (AID 1142); details: 635 nm fluorescence, higher = more signal;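 note: fluorescence read at 667 nm with signal to noise per printed feature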
# [2] = ATP-based viability of Huh7 replicon cells – cell-based, CellTiter-Glo luminescence, basal, 48 h, cytotoxicity control for HCV replication inhibitor project, primary screen (AID 1143); details: higher = more signal, called active from +8 up or from −8 down;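 note: Huh7 hepatoma cells carrying a hepatitis C replication reporter with no stimulus; test concentration not given here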
# [3] = Pseudomonas biofilm growth suppression – PAO1 strain, BacTiter-Glo luminescence, LB-PBS, primary screen (AID 1144); details: P. aeruginosa PAO1 biofilm, 12 h, higher = more signal
# [4] = basal CRE-LacZ reporter activity in PC12 – cell-based, unstimulated, primary screen (AID 1145); details: no forskolin, luminescence, 4.5 h, higher = more signal, called active from +8 up or from −8 down
# [5] = forskolin-driven CRE-LacZ activity in PC12 – cell-based, CRE-LacZ reporter, forskolin-stimulated, primary screen (AID 1146); details: luminescence, 4.5 h, higher = more signal, called active from +8 up or from −8 down;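 note: PC12 cells with 6xCRE LacZ reporter stimulated by forskolin 10 µM; beta-galactosidase reporter signal reflecting CREB driven transcription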
# [6] = biological target: Streptavidin (Streptomyces avidinii) (UniProt P22629); experiment: compounds binding control protein streptavidin – biophysical, small-molecule microarray, 635/667 nm fluorescence, artefact control for SMM compound annotation, primary screen (AID 1147); details: higher = more signal;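 note: signal reflects streptavidin binding to arrayed compounds as a control protein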
# Chain of Streptavidin (Streptomyces avidinii) (P22629 whole entry, looked up): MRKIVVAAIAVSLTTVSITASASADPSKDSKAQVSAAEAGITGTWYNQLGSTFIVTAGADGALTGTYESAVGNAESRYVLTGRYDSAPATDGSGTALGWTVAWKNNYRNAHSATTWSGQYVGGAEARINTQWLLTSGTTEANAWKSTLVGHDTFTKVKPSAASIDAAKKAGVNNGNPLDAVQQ
# [7] = probe aInhba binding on compound microarray – biochemical, small-molecule microarray, 635/667 nm fluorescence, primary screen (AID 1148); details: higher = more signal;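 note: score merges 667nm spot fluorescence with signal-to-noise for antibody binding to printed compounds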
# Torsin-1A (Homo sapiens) [8] = biological target: Torsin-1A (Homo sapiens) (UniProt O14656); experiment: TOR1A wild-type binding on microarray – cell lysate, small-molecule microarray, lysate, 635/667 nm, primary screen (AID 1149); details: COS7 hTOR1A-WT lysate, 635 nm fluorescence, higher = more signal
# Chain of Torsin-1A (Homo sapiens) (O14656 whole entry, looked up): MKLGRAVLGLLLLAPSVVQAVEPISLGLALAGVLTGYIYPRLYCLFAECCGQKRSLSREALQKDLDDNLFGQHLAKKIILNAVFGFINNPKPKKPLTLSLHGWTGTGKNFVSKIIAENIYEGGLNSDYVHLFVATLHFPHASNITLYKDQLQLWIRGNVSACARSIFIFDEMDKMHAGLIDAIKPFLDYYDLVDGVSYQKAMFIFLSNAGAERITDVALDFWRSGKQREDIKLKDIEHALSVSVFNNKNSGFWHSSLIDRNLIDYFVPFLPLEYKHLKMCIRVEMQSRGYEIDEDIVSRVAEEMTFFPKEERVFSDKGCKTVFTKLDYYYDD
# Torsin-1A (Homo sapiens) [9] = biological target: Torsin-1A (Homo sapiens) (UniProt O14656); experiment: torsin A mutant lysate binding on microarrays – cell lysate, small-molecule microarray, COS7 lysate, 635/667 nm fluorescence, primary screen (AID 1150); details: COS7 hTOR1A mutant lysate, 635 nm fluorescence, higher = more signal;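 note: score pools 667 nm emission and signal to noise measuring lysate protein binding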
# [10] = tested on: Sonic hedgehog protein (Shh); experiment: Sonic hedgehog microarray binding compounds – biochemical, small-molecule microarray, 635/667 nm fluorescence, primary screen (AID 1151); details: 635 nm fluorescence, higher = more signal;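 note: Shh protein binding to compounds spotted on small-molecule microarray slides; score combines spot fluorescence intensity with signal-to-noise across triplicate slides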
# [11] = optical density shifts of acrAB sulA E. coli – strain DRC41, OD650, 48 h, E. coli filamentation inducer project, primary screen (AID 1152); details: higher = more signal, called active from +8 up or from −8 down;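 note: E. coli MC1000 strain DRC41 lacking acrAB efflux pump and sulA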
# [12] = probe aLefty1 binding on compound microarray – biochemical, small-molecule microarray, 635/667 nm fluorescence, primary screen (AID 1153); details: higher = more signal;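 note: score merges spot fluorescence with signal-to-noise ratio from the scanned slide images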
# [13] = plasmodial surface anion channel blockers, osmotic lysis – cell-based, P. falciparum Indochina, OD700, 1 h, primary screen (AID 1154); details: P. falciparum Indochina infected RBC osmotic lysis, higher = more signal, called active from +8 up or from −8 down
# [14] = plasmodial surface anion channel blockers, osmotic lysis – cell-based, P. falciparum Indochina, OD700, 2 h, primary screen (AID 1155);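 note: lysis reports solute entry through the parasite surface anion channel PSAC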; details: P. falciparum Indochina infected erythrocytes, higher = more signal, called active from +8 up or from −8 down
# [15] = changes in parasitized red cell lysis, either direction – P. falciparum Indochina, OD700, 3 h, PSAC antagonist project, primary screen (AID 1156); details: P. falciparum-infected erythrocytes, osmotic lysis, higher = more signal, called active from +8 up or from −8 down
# [16] = plasmodial surface anion channel blockers, osmotic lysis – cell-based, P. falciparum Indochina, OD700, 18 h, primary screen (AID 1157); details: P. falciparum Indochina infected erythrocytes, osmotic lysis OD700, 18 h; higher = more signal, called active from +8 up or from −8 down
# [17] = S6 kinase pathway phospho-S6 level changes – cell-based, A549, cytoblot, luminescence, serum-stimulated, primary screen (AID 1158); details: 5 h, higher = more signal;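 note: serum-stimulated A549 lung adenocarcinoma cells; signal is phosphorylated S6 detected by cytoblot immunostaining with HRP secondary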
# [18] = biological target: NADPH oxidase 2 (Homo sapiens) (UniProt P04839); experiment: compounds shifting NOX2 Amplex Red fluorescence – cell-based, HEK293-NOX2, PMA-stimulated, NOX inhibitor project, primary screen (AID 1159); details: 45 min, higher = more signal, called active from +8 up or from −8 down; note: test concentration not given here
# Chain of NADPH oxidase 2 (Homo sapiens) (P04839 whole entry, looked up): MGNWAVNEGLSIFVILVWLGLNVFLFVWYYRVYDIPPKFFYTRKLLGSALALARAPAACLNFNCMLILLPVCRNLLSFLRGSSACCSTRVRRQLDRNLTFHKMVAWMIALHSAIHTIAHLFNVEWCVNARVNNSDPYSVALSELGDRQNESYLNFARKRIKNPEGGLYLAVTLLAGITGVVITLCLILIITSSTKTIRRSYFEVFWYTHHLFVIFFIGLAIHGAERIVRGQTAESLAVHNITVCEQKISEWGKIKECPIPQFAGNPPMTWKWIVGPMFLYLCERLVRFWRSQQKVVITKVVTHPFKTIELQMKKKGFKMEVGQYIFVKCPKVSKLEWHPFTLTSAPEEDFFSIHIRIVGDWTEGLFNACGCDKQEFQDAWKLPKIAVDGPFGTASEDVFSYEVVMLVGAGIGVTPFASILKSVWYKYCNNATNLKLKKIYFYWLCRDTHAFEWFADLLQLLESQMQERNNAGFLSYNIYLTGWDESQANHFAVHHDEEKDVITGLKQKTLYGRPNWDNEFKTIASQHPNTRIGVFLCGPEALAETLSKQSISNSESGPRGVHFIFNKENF
# [19] = biological target: NADPH oxidase 4 (Homo sapiens) (UniProt Q9NPH5); experiment: compounds shifting NOX4 Amplex Red fluorescence – cell-based, HEK293-NOX4, tetracycline-induced, NOX inhibitor project, primary screen (AID 1160); details: HEK293-NOX4, Amplex Red H2O2 fluorescence, 45 min; higher = more signal, called active from +8 up or from −8 down
# Chain of NADPH oxidase 4 (Homo sapiens) (Q9NPH5 whole entry, looked up): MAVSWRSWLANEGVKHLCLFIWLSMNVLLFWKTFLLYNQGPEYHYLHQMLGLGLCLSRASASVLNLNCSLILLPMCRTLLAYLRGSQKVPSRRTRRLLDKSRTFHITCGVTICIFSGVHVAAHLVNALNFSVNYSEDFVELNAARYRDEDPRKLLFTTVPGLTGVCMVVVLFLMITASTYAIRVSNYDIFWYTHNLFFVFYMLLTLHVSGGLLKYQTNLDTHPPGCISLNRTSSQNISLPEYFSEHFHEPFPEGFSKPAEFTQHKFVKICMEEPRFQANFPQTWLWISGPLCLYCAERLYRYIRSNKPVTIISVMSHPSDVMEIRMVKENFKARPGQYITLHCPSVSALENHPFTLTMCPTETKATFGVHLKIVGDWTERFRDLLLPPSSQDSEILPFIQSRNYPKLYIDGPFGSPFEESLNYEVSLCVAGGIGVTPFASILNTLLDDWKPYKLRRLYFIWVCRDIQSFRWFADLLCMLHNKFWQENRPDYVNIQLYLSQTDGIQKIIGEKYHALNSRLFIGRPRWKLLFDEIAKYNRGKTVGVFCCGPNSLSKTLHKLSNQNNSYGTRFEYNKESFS
# [20] = biological target: NADPH oxidase 5 (Homo sapiens) (UniProt Q96PH1); experiment: compounds shifting NOX5 Amplex Red fluorescence – cell-based, HEK293-NOX5, NOX inhibitor project, primary screen (AID 1161); details: HEK293-NOX5, ionomycin, 45 min, higher = more signal
# Chain of NADPH oxidase 5 (Homo sapiens) (Q96PH1 whole entry, looked up): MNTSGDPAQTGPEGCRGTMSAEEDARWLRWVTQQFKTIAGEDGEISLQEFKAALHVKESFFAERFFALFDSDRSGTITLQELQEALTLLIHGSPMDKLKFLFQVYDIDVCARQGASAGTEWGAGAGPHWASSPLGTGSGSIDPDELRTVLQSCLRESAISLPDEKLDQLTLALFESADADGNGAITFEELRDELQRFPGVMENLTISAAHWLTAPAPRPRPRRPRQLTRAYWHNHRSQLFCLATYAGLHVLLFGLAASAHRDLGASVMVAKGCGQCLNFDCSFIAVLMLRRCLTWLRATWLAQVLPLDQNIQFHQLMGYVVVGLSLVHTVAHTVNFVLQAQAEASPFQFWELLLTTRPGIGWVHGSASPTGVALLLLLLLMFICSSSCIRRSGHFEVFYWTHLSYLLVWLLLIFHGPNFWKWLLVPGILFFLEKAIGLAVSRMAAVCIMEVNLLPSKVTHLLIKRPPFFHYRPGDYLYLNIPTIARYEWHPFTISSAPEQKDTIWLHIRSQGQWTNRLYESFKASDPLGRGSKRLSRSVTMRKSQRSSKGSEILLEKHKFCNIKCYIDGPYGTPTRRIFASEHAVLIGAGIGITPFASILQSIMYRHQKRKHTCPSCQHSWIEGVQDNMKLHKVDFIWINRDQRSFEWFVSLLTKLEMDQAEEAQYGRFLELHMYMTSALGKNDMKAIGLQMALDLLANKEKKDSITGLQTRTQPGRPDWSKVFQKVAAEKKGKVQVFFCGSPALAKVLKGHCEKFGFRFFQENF
SMILES,composite z-score [1],z-score [2],z-score [3],z-score [4],z-score [5],composite z-score [6],composite z-score [7],composite z-score (Torsin-1A (Homo sapiens) [8]),composite z-score (Torsin-1A (Homo sapiens) [9]),composite z-score [10],z-score [11],composite z-score [12],z-score [13],z-score [14],z-score [15],z-score [16],z-score [17],z-score [18],z-score [19],z-score [20]
COCCCNC(=O)[C@]1(Cc2ccccc2)N=C(c2ccc(OCCCO)cc2)O[C@@H]1c1ccccc1CN=[N+]=[N-],0.703,-3.68 (inactive),-0.0105 (inactive),-0.09 (inactive),-1.03 (inactive),1.31,0.491,0.52,0.82,-0.147,1.41 (inactive),0.401,27.1 (active),18.1 (active),1.44 (inactive),2.62 (inactive),2.35,-0.158 (inactive),1.26 (inactive),2.44
C[N+](C)(C)CCCCCCNC(=O)[C@H]1C[C@H]2C(=O)N[C@@H](Cc3ccccc3)C(=O)N2[C@H]1c1cccc(OCCO)c1,0.385,-0.236 (inactive),-0.278 (inactive),-0.252 (inactive),-0.54 (inactive),-0.563,0.0176,1.12,1.24,2.08,0.123 (inactive),0.222,10.3 (active),1.48 (inactive),-1.42 (inactive),0.719 (inactive),-0.62,1.78 (inactive),0.576 (inactive),1.13
COc1cc(CO)cc(I)c1O[C@H]1C=C(C(=O)NCCO)C[C@@H](N(C(=O)c2cc3ccccc3oc2=O)C2CCCCCC2)[C@@H]1O,0.021,-2.46 (inactive),-0.269 (inactive),-0.153 (inactive),-0.94 (inactive),0.0378,-0.157,-0.113,0.347,1.33,1.07 (inactive),-0.0646,4.63 (inactive),-0.78 (inactive),1.19 (inactive),-1.9 (inactive),1.95,0.202 (inactive),0.881 (inactive),1.2
COc1ccc([Si](C)(C)[C@H]2[C@H](CCO)O[C@@]3(C(=O)N(Cc4ccccc4)c4ccc(N5CCCCC5=O)cc43)[C@@H]2C)cc1,0.116,-7.68 (inactive),-1.98 (inactive),4.22 (inactive),-1.16 (inactive),0.381,-0.118,0.23,1.67,0.929,0.663 (inactive),0.0844,6.61 (inactive),2.24 (inactive),1.45 (inactive),1.72 (inactive),0.204,-1.16 (inactive),0.636 (inactive),1.81
COc1ccc(C(=O)Nc2ccc(CN3C(=O)[C@]4(O[C@H](CC(=O)N5CCC[C@H]5CO)[C@@H]([Si](C)(C)c5ccc(OC)cc5)[C@@H]4C)c4ccccc43)cc2)cc1,0.156,-4.81 (inactive),-0.00818 (inactive),2.62 (inactive),0.124 (inactive),0.111,0.0785,0.585,0.421,2.05,-0.951 (inactive),0.385,7.69 (inactive),1.45 (inactive),-0.749 (inactive),0.598 (inactive),0.424,2.62 (inactive),1.45 (inactive),4.87
C#CCN(C/C=C/c1ccccc1)[C@H](CO)c1ccccc1,0.325,-3.79 (inactive),-0.192 (inactive),1.65 (inactive),-0.121 (inactive),0.41,-0.103,0.25,0.294,0.743,-1.3 (inactive),-0.241,6.86 (inactive),0.893 (inactive),0.0025 (inactive),0.305 (inactive),-0.617,0.403 (inactive),0.04 (inactive),-3.98
CCCNC(=O)[C@@]1(Sc2ccc(C)cc2)CC(=O)N(Cc2ccccc2C(F)(F)F)[C@@H]1c1ccc(CO)cc1I,0.168,-4.54 (inactive),-0.376 (inactive),-0.231 (inactive),-0.0562 (inactive),1.17,-0.0405,1.26,1.47,1.88,0.0676 (inactive),0.0999,5.14 (inactive),0.0162 (inactive),0.378 (inactive),-1.95 (inactive),2.26,0.781 (inactive),-2 (inactive),-0.0781
Cc1ccc(S[C@]2(C(=O)O)CC(=O)N(Cc3ccccc3C(F)(F)F)[C@@H]2c2ccc(CO)cc2I)cc1,0.192,-1.03 (inactive),0.586 (inactive),-0.619 (inactive),1.81 (inactive),-0.584,-0.193,-0.46,1.98,0.0365,-1.17 (inactive),0.737,6.52 (inactive),0.427 (inactive),0.591 (inactive),0.402 (inactive),0.0721,1.63 (inactive),-1.72 (inactive),1.12
C=C(CCCC)/C(=C/C[C@H](OC(=O)c1ccncc1)c1ccc(OCCO)cc1)c1cc(C(=O)OC)ccc1OC,0.355,-4.81 (inactive),0.282 (inactive),5.11 (inactive),-0.366 (inactive),0.0399,0.0104,0.404,0.102,1.96,0.695 (inactive),-0.103,20.9 (active),1.88 (inactive),2.24 (inactive),-0.722 (inactive),0.769,-1.96 (inactive),-1.3 (inactive),-2.54
CCCCC(=C=CC[C@@H](O)c1ccc(CO)o1)CCO,0.136,-0.0181 (inactive),-0.748 (inactive),2.69 (inactive),-1.19 (inactive),-0.419,0.185,0.867,0.359,1.37,0.702 (inactive),0.459,2.3 (inactive),0.631 (inactive),0.399 (inactive),0.208 (inactive),0.126,2.35 (inactive),1.49 (inactive),1.3
COC(=O)c1c(CC[C@@H](CO)NC(=O)N[C@@H](Cc2ccccc2)Cn2cc(-c3ccccn3)nn2)oc(C(=O)N2CCOCC2)c1C(=O)OC,-0.216,-0.625 (inactive),-0.301 (inactive),0.498 (inactive),-0.248 (inactive),-0.0372,0.0184,-0.481,0.182,1.72,-0.55 (inactive),0.149,0.179 (inactive),0.571 (inactive),0.521 (inactive),0.729 (inactive),0.291,-1.76 (inactive),-0.4 (inactive),-1.88
CC(C)CNC(=O)[C@@]1(Cc2ccccc2I)c2ccccc2C(=O)N(Cc2ccccc2C(F)(F)F)[C@H]1c1ccc(CO)cc1,-0.0971,0.0523 (inactive),0.0415 (inactive),-0.295 (inactive),1.04 (inactive),-0.198,-0.128,-0.177,-0.185,-0.197,0.0655 (inactive),-0.103,1.23 (inactive),0.161 (inactive),0.649 (inactive),0.525 (inactive),-0.146,0.285 (inactive),0.0405 (inactive),0.401
C[N+](C)(C)CCCC[C@@H]1NC(=O)[C@H]2C[C@@H](C(=O)NCCCCCCNC(=O)CS)[C@@H](c3ccc(O)cc3)N2C1=O,-0.195,-0.798 (inactive),-0.15 (inactive),-0.947 (inactive),-0.549 (inactive),-1.48,-0.024,2.12,1.3,0.801,-0.265 (inactive),-0.299,1.24 (inactive),0.193 (inactive),1.12 (inactive),0.0061 (inactive),-0.409,0.518 (inactive),0.507 (inactive),0.936
[N-]=[N+]=NCc1ccccc1[C@@H]1OC(c2ccc(OCCCO)cc2)=N[C@]1(CCS(=O)(=O)c1ccccc1)C(=O)N1CCOCC1,0.477,-4.07 (inactive),-0.344 (inactive),1.59 (inactive),-1.08 (inactive),1.5,0.351,0.796,0.947,-0.149,1.79 (inactive),0.533,26.1 (active),12.5 (active),3.79 (inactive),0.45 (inactive),1.88,1.21 (inactive),1.18 (inactive),1.2
CC(C)[C@@H](C(=O)O)n1cc(C2(O)CCCCC2)nn1,0.265,-0.671 (inactive),-0.78 (inactive),-0.23 (inactive),-0.669 (inactive),0.306,-0.101,-0.0244,0.404,0.151,-0.0464 (inactive),-0.188,-0.477 (inactive),-0.436 (inactive),-2.15 (inactive),-0.89 (inactive),0.0556,-1.09 (inactive),-0.176 (inactive),-0.658
O=C1O[C@@H](c2ccccc2)[C@@H](c2ccccc2)N2[C@@H](c3ccc(OCCO)cc3)[C@]3(C(=O)Nc4ccc(C#CCCO)cc43)[C@@H](C(=O)NC[C@H](O)c3ccccc3)[C@H]12,0.425,-0.673 (inactive),-0.703 (inactive),-0.141 (inactive),0.119 (inactive),0.477,0.288,0.458,0.652,1.88,0.591 (inactive),0.708,3.19 (inactive),1.4 (inactive),1.53 (inactive),0.688 (inactive),0.136,2.21 (inactive),1.71 (inactive),0.235
COCCOC(=O)N1C(=O)[C@@]2(c3cc(C#CCCO)ccc31)[C@H](c1ccc(O)cc1)N1[C@H](c3ccccc3)[C@H](c3ccccc3)OC(=O)[C@H]1[C@@H]2C(=O)N1CCN(c2ncccn2)CC1,0.449,-1.97 (inactive),-0.185 (inactive),-0.459 (inactive),0.648 (inactive),0.842,1.62,0.852,0.606,1.53,0.209 (inactive),1.97,1.65 (inactive),0.0986 (inactive),0.599 (inactive),0.235 (inactive),0.078,1.11 (inactive),0.682 (inactive),1.85
